PubChem BioAssay (EPA / NIEHS)
Active and inactive are the calls of the source. Rule for the calls: active = hit-call score of the fitted dose curve at least 0.9, where 1 is the maximum; inactive = score below 0.9.

Key:
Conditions in all cases: mRNA level, 48 h; actives raise or lower the signal
[1] = read-out: JUN Transcription Factor, JUN (gene 3725); assay: LTEA_HepaRG_JUN: Life Technologies and Expression Analysis (LTEA) Assay for JUN Transcription Factor using HepaRG (AID 2283513)
How it was run: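 Read-out is JUN transcript level by TaqMan qRT-PCR, normalized to ACTB, GAPDH and POLR2A, after 48 h chemical treatment of HepaRG cells. Concentration-response spanned eight half-log points up to 100 uM in 0.5% DMSO.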

[2] = read-out: Lipase C (LIPC), LIPC (gene 3990); assay: LTEA_HepaRG_LIPC: Life Technologies and Expression Analysis (LTEA) Assay for Lipase C (LIPC) using HepaRG (AID 2283514)
How it was run: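 HepaRG, 48 h exposure, 8-pt half-log series from 100 uM in 0.5% DMSO, duplicates. Readout: LIPC mRNA by Fluidigm qRT-PCR, housekeeping-normalized (ACTB/GAPDH/POLR2A). Gain or loss fitted bidirectionally against DMSO baseline.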

[3] = read-out: Lipoprotein lipase (LPL), LPL (gene 4023); assay: LTEA_HepaRG_LPL: Life Technologies and Expression Analysis (LTEA) Assay for Lipoprotein lipase (LPL) using HepaRG (AID 2283515)
How it was run: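 HepaRG, 48 h exposure, 8-pt half-log dilutions from 100 uM, 0.5% DMSO vehicle, duplicates; qRT-PCR (Fluidigm array) of LPL mRNA vs housekeeping genes; bidirectional curve fit relative to DMSO baseline.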

[4] = read-out: MicroRNA 122 (MIR122), gene 406906; assay: LTEA_HepaRG_MIR122: Life Technologies and Expression Analysis (LTEA) Assay for MicroRNA 122 (MIR122) using HepaRG (AID 2283516); note: the transcript read is the microRNA miR-122
How it was run: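 Human liver HepaRG cultures receive test chemicals for 48 h at eight half-log concentrations from 100 uM. Expression is quantified by qRT-PCR with ACTB/GAPDH/POLR2A normalization and fitted bidirectionally against 0.5% DMSO.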

[5] = read-out: matrix metalloproteinase-10 (MMP10), MMP10 (gene 4319); assay: LTEA_HepaRG_MMP10: Life Technologies and Expression Analysis (LTEA) Assay for matrix metalloproteinase-10 (MMP10) using HepaRG (AID 2283517)
How it was run: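 Transcript levels come from Fluidigm qRT-PCR normalized to three housekeeping genes, with curves fitted bidirectionally against 0.5% DMSO. Human HepaRG cells were dosed for 48 hours at concentrations up to 100 uM.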

[6] = read-out: MYC, MYC (gene 4609); assay: LTEA_HepaRG_MYC: Life Technologies and Expression Analysis (LTEA) Assay for MYC using HepaRG (AID 2283518)
How it was run: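 Cells are thawed, plated and cultured 48 h, then treated for 48 h with test chemicals (eight half-log concentrations from 100 uM, 0.5% DMSO vehicle). RNA is isolated and MYC expression quantified by qRT-PCR against three housekeeping genes.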

[7] = read-out: matrix metalloproteinase-3 (MMP3), MMP3 (gene 4314); assay: LTEA_HepaRG_MMP3: Life Technologies and Expression Analysis (LTEA) Assay for matrix metalloproteinase-3 (MMP3) using HepaRG (AID 2283519)
How it was run: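 qRT-PCR read-out of MMP3 mRNA (normalised to three housekeeping genes) in HepaRG liver cells after 48 h chemical exposure; 8-point half-log series, top 100 uM, 0.5% DMSO vehicle. Bidirectional curve fitting against DMSO baseline.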

[8] = read-out: Paternally Expressed 10 (PEG10), PEG10 (gene 23089); assay: LTEA_HepaRG_PEG10: Life Technologies and Expression Analysis (LTEA) Assay for Paternally Expressed 10 (PEG10) using HepaRG (AID 2283520);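 for AC50: PEG10 transcript by qRT-PCR normalised to ACTB GAPDH and POLR2A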
How it was run: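 Human HepaRG cultures are dosed for 48 h across an eight-point half-log series starting at 100 uM, with 0.5% DMSO as vehicle and baseline. Gain or loss of PEG10 transcript is measured by qRT-PCR and fitted in both directions.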

[9] = read-out: Nuclear factor NF-kappa-B p105 subunit (Homo sapiens) (UniProt P19838); assay: LTEA_HepaRG_NFKB1: Life Technologies and Expression Analysis (LTEA) Assay for Nuclear Factor Kappa B Subunit 1 (NFKB1) using HepaRG (AID 2283521);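 note: TaqMan qRT-PCR transcript normalised to ACTB GAPDH and POLR2A housekeeping genes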
How it was run: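 Differentiated human HepaRG cells were exposed for 48 h in serum-free induction medium to eight concentrations (top 100 uM, half-log steps, 0.5% DMSO), in duplicate. NFKB1 mRNA was measured by TaqMan qRT-PCR, normalized to ACTB/GAPDH/POLR2A, and fitted bidirectionally against DMSO.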

[10] = read-out: Protein phosphatase 2A (PPP2R4), PTPA (gene 5524); assay: LTEA_HepaRG_PPP2R4: Life Technologies and Expression Analysis (LTEA) Assay for Protein phosphatase 2A (PPP2R4) using HepaRG (AID 2283522)
How it was run: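 Cells were plated, cultured 48 h, switched to serum-free induction medium, then dosed for 48 h (8 points, max 100 uM, 0.5% DMSO). RNA was isolated and PPP2R4 expression measured by TaqMan qRT-PCR.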

Measured: AC50

Sequence of Nuclear factor NF-kappa-B p105 subunit (Homo sapiens) (P19838 whole entry, looked up): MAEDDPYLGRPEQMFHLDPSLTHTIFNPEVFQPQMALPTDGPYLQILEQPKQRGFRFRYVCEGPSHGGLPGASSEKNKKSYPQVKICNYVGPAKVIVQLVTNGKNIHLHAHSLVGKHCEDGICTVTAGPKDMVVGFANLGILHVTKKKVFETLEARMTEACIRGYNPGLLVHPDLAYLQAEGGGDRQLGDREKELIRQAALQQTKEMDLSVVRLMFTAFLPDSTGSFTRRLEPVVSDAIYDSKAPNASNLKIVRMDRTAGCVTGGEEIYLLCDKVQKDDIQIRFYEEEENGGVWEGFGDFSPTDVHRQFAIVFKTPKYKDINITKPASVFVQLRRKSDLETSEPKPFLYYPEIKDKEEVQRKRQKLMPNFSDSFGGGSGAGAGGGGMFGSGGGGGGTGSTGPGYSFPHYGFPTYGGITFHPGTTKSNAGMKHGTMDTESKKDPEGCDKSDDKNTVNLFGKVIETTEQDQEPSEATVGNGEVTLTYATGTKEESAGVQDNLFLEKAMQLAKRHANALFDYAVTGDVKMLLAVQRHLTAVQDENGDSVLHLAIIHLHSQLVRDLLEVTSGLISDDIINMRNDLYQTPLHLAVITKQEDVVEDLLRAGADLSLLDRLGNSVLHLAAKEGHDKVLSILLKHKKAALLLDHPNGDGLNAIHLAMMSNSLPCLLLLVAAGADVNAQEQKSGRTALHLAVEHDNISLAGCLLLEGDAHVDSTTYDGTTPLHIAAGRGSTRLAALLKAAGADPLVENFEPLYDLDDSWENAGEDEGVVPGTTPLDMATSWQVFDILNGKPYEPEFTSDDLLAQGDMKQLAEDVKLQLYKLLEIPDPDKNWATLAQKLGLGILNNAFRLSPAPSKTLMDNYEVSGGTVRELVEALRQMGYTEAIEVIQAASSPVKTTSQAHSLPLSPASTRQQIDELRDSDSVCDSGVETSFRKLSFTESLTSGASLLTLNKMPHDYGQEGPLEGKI

CCOP(=S)(Oc1ccc([N+](=O)[O-])cc1)c1ccccc1 (stereo unspecified)
inactive: all assays above

CCCCc1ccccc1
not listed: [9]
inactive: all other assays above

ClC(Cl)(Cl)c1ccccc1
not listed: [9]
inactive: all other assays above

O=C(O)C(Cl)Cl
not listed: [9]
inactive: all other assays above

CSC(C)(C)C=NO
not listed: [9]
inactive: all other assays above

O=[N+]([O-])c1ccc(Cl)c(Cl)c1
inactive: all assays above

Nc1cc2c3c(c1)C(c1ccccc1)=N[C@@H](NC(=O)c1cccnc1)C(=O)N3CC2
inactive: all assays above

c1cc2c3c(cccc3c1)CC2
inactive: all assays above

CCOS(=O)(=O)OCC
not listed: [9]
inactive: all other assays above

CCC(C)(C)c1ccc(O)cc1
inactive: all assays above

CC(Cc1ccc(OCC(=O)O)cc1)NCC(O)c1csc(C(F)(F)F)n1 (stereo unspecified)
active: [8] 0.0862 µM
not listed: [9]
inactive: all other assays above

CC(C)(C)c1ccc(O)cc1
active: [4] 0.197 µM
not listed: [9]
inactive: all other assays above

c1ccc2c(c1)Nc1ccccc1S2
active: [3] 65 µM | [8] 77.1 µM
not listed: [9]
inactive: all other assays above

CCOP(=S)(OCC)SCSCC
inactive: all assays above

CCCCN(CCCC)SN(C)C(=O)Oc1cccc2c1OC(C)(C)C2
inactive: all assays above

Nc1ccc(Cl)cc1
not listed: [9]
inactive: all other assays above

CC(Cl)(Cl)C(=O)O
not listed: [9]
inactive: all other assays above

CCCN(CCC)c1c([N+](=O)[O-])cc(C(C)C)cc1[N+](=O)[O-]
active: [3] 12.5 µM | [8] 43.3 µM
not listed: [9]
inactive: all other assays above

OCC1CO1 (stereo unspecified)
not listed: [9]
inactive: all other assays above

Cc1ccc(O)cc1C
not listed: [9]
inactive: all other assays above

Nc1ccc2ccccc2c1
active: [6] 50 µM
not listed: [9]
inactive: all other assays above

ClC1=C(Cl)C2(Cl)C3C(Cl)C(Cl)CC3C1(Cl)C2(Cl)Cl (stereo unspecified)
active: [2] 43.7 µM | [6] 50 µM | [7] 23.6 µM | [8] 2.31 µM
inactive: all other assays above
